Compound activity as filed in PubChem BioAssay.
DT40 TDP1 CPT: growth inhibition of DT40 Tdp1-/-;hTDP1 cells with camptothecin (screen for TDP1 inhibitors). hit rate 12% among 420,000. Potency, µM (doses to about 46.2 µM), without a hit: top-dose activity change, negative = growth inhibition, hits mostly inhibitors. chicken DT40 Tdp1-/-;hTDP1 cells + 20 nM CPT, ATP luminescence, 48 h; also: potency is read from the fitted curve at half-maximal effect; % is scaled to controls: 0 for no effect and ±100 for the full control effect; nearly all actives have a fitted effect of over 55% in size
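Chicken DT40 Tdp1-/- cells complemented with human TDP1, 400 cells/well, exposed to compounds plus 20 nM camptothecin for at least 48 h at 37 C; viability read as ATP content by CellTiter-Glo luminescence.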
ClpP mod: qHTS Assay for Activators of ClpP | Potency, µM (series often up to 57.5 µM), for inactives: at the highest dose activity change, negative = active | ATP-dependent Clp protease proteolytic subunit (Bacillus subtilis (strain 168)), P80244 | purified B. subtilis ClpP, FRET peptide cleavage, 20 min | hit rate 1.9% among 340,000; active = well fitted falling curve with a large enough effect; inconclusive = small, poorly fitted or top-dose-only effect; inactive = no such curve, though single readings can be large or run the other way; also: potency is read from the fitted curve at half-maximal effect; the source files actives as falling curves though it sought activators and does not explain the sign; nearly all actives have a fitted effect of over 65% in size
Target sequence (P80244 whole entry, looked up): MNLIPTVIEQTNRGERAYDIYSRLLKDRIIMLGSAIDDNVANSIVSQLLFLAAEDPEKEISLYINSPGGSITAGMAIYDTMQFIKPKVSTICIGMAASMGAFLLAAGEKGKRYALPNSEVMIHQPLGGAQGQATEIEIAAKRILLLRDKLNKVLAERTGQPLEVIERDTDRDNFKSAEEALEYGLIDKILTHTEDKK
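Purified B. subtilis ClpP, 10 microg/mL final in Tris/HCl pH8 with KCl, BSA, glycerol and Tween-20, cleaved an Abz/nitrotyrosine-quenched decapeptide. Fluorescence (ex 320, em 430) was read at 0 and 20 min at room temperature. Delta was normalized to 5.8 microM ADEP and DMSO/no-enzyme controls.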
DRD3 agonist: D3 dopamine receptor (human) agonism | D3R DiscoveRx beta-arrestin cells, luminescence, 90 min | max activation, % | hit rate 0.58% among 410,000; in the data active = max activation above about 30%; also: 0% is about no effect
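Agonist mode: compounds and dopamine controls were applied to plated cells for 90 min at 37 degrees C after an overnight attachment at 1500 cells/well. Luminescent read-out followed 30 - 60 minutes at room temperature with DiscoveRx detection reagent.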
D3 antag: D3 dopamine receptor (human) antagonism; max response, negative = inhibition, %; D3R cells, DiscoveRx beta-arrestin luminescence, antagonist mode; stronger effect = lower value; AID 652054; hit rate 2.5% among 360,000; in the data active = max response below about -50%; inconclusive = no clear call, values can overlap the other calls; also: % is scaled to controls: 0 for no effect and ±100 for the full control effect
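Cells expressing the human receptor were seeded at 1500 cells/well, incubated overnight at 37 degrees C in 5% CO2, then exposed to library compounds with dopamine controls for 90 minutes at 37 degrees C before luminescent detection.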
IL1B secr inh: inhibitors of inflammasome signaling (IL-1 beta secretion) | activity change, % at 57.5 µM | THP-1 LPS/ATP IL-1B secretion, AlphaLISA, 16 h; stronger effect = lower value | hit rate 4.7% among 360,000; in the data active = activity change below about -50%; inconclusive = mostly about -30% to -49%; also: % is scaled to controls: 0 for no effect and ±100 for the full control effect
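Secreted IL-1B measured by AlphaLISA bead assay after 16 h compound exposure of THP-1 cells; compounds (final up to 57.5 uM) added 1 h before LPS (250 ng/mL) and ATP (1.25 mM) stimulation; lower signal means less secretion.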
DT40 TDP1 no CPT: qHTS for Inhibitors of human tyrosyl-DNA phosphodiesterase 1 (TDP1): qHTS in cells in absence of CPT; DT40 Tdp1-/- hTDP1 cells, no CPT, ATP luminescence, 48 h; Potency, µM (highest dose often 46.2 µM), without a hit: at the top dose activity change, negative = growth inhibition, actives largely listed as inhibitors; hit rate 15% among 420,000; AID 686978, 2013; also: potency is read from the fitted curve at half-maximal effect; % is scaled to controls: 0 for no effect and ±100 for the full control effect; nearly all actives have a fitted effect of over 55% in size
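Stably hTDP1-transfected Tdp1-null chicken DT40 cells were treated with library compounds minus camptothecin and grown for at least 48 hr at 37 °C, after which cellular ATP was quantified by luminescence.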
Starred values were filed as active, the others as inactive; ? = inconclusive; . = no result shown; ! = not confirmed by another sample. Sampled rows, rich in hits. Any-hit rate of the full collection: about 21%. Unless noted, calls follow the shape of the dose curve; as a rule, active = well fitted inhibition curve with a large enough effect; inconclusive = small, poorly fitted or top-dose-only effect; inactive = flat fitted curve, though single readings scatter.

SMILES	DT40 TDP1 CPT	ClpP mod	DRD3 agonist	D3 antag	IL1B secr inh	DT40 TDP1 no CPT
CN(C(=O)COc1coc(CN2CCN(c3ccccc3)CC2)cc1=O)c1ccccc1	-21%	1%	5	22	20	-18%
Cc1cccc(-c2noc(-c3ccccc3C(=O)NCc3ccco3)n2)c1	21µM*	0%	-4	-6	?	21µM*
CC(C)n1c(SCC(N)=O)nc2c1c(=O)n(C)c(=O)n2C	0%	-1%	3	49	-6	-8%
CCCCCC(=O)Nc1cccc(C2=NOC3(C2)C[C@@H](C(N)=O)N(C(=O)CC(c2ccccc2)c2ccccc2)C3)c1 (some centres undefined)	23µM*	-13%	-24	-14	0	?
O=C(CSc1nc(Nc2ccccc2)c2ccccc2n1)c1ccc(Cl)cc1	13µM*	-2%	6	.	.	18µM*
CCOC(=O)c1[nH]c(C)c(CCC(=O)NCc2ccccc2)c1C	-15%	-2%	-10	.	.	-19%
Cc1ccc2c(c1)[C@H]1[C@H](CO2)[C@H](c2ccccc2)[C@]2(C)C(=O)N(Cc3ccc(Cl)cc3)CC(=O)N12	?	-2%	-7	0	-18	15µM*
Cc1ccc2nc(CSc3nnc(Nc4ccccc4F)s3)cc(=O)n2c1	?	1%	3	46	0	16µM*
O=c1c2sccc2n(Cc2cc(=O)n3ccccc3n2)c(=O)n1-c1cc(F)ccc1F	-16%	5%	7	.	.	0%
CCOC(=O)c1c(C)oc2nc(C)nc(NCCc3ccc(Cl)cc3)c12	?	-1%	1	.	.	13µM*
Cc1ccc(S(=O)(=O)Nc2cccc(C(=O)NCC(c3ccco3)N(C)C)c2)cc1F (centres undefined)	?	1%	-6	4	-8	21µM*
O=C(Nc1ccc(C(O)(C(F)(F)F)C(F)(F)F)cc1)c1ccc(Cl)c([N+](=O)[O-])c1	12µM*	-2%	-4	?	-101*	18µM*
COc1ccc(OC)c(NS(=O)(=O)c2ccc3[nH]c4c(c3c2)CCCCC4)c1	.	-8%	-4	.	.	.
CCN(Cc1ccccc1)C(=O)COc1cc(=O)n(CC)c2ccccc12	?	-3%	-4	-10	-5	21µM*
CC(Oc1cccc(Cl)c1)C(=O)NNC(=O)c1cccnc1 (centres undefined)	0%	-1%	10	8	4	12%
CC1CNCCN1S(=O)(=O)c1cccc2cnccc12 (centres undefined)	?	-1%	-25	14	-91*!	15µM*!
O=C(Nc1cccc(C(F)(F)F)c1)C1CCCN1S(=O)(=O)c1cccc2cccnc12 (centres undefined)	23µM*	0%	17	11	-7	16µM*
COc1ccc(C(CCN2CCCC2)c2c(O)cc(OC)cc2OC)cc1 (centres undefined)	18µM*	1%	-2	-1	-17	?
CCOc1ccc(N/C(=N/c2nc(C)cc(C)n2)NC(=O)CC)cc1	?	1%	7	13	0	?
CCC(=O)Nc1ccc(S(=O)(=O)Nc2cccnc2)cc1	-7%	-1%	0	10	17	-9%
O=C(Oc1ccc(N(C(=O)c2ccncc2)S(=O)(=O)c2cccs2)cc1)c1ccncc1	-28%	3%	0	3	-9	?
Cc1c(Cl)cccc1NC(=O)CCN1C(=O)c2ccccc2Sc2ncccc21	?	-2%	-15	.	.	?
CCCCNS(=O)(=O)c1ccc(OC)c2ncccc12	10%	28µM*	2	50	1	-20%
Cc1ccc(C)c(OCCC(=O)OCC(=O)NC2CCCC2)c1	2%	1%	-14	-8	8	6%
Cc1ccc2c(cnn2C(=O)CCC(=O)N2CCCCC2)c1	-7%	-3%	1	-4	17	-14%
